According to PubChem BioAssay (NCATS):
Values joined by “and” are separate entries in the source; they are usually repeats but may differ in a detail not shown here. Equal values may be shown once. Inconclusive results are not listed. Active and inactive are the calls of the source. The call rests on the fitted dose curve; in most records, active means well fitted curve in the direction sought with a large enough effect; inconclusive means small, poorly fitted or top-dose-only effect, or another doubt; inactive means no such curve, though single readings can be large; an effect the other way counts as inactive or inconclusive.

Tests used:
CRL-7250 = normal cell line; experiment: Cytotoxic Profiling of Annotated Libraries Using Quantitative High-Throughput Screening (AID 1296008); conditions: Five cell lines viability, CellTiter-Glo ATP luminescence, 48-72 h; max response: active compounds read low; further: nearly all actives have a fitted effect of over 60% in size; further: potency means the concentration at half of the fitted maximal effect; on max response: on the % scale 0 is the no-effect control and ±100 the full control effect
Method in brief: (§1)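 Cells exposed to compounds for 48 or 72 hr at 37 degrees Celsius. Viability read as ATP-coupled luminescence with CellTiter-Glo after 10 min at room temperature.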

HEK293 = experiment: as above; conditions: Five cell lines viability, CellTiter-Glo ATP luminescence, 48-72 h; max response: active compounds read low
Method in brief: as §1

HaCat [1] = experiment: as above; conditions: Five cell lines viability, CellTiter-Glo ATP luminescence, 48-72 h; max response: active compounds read low
Method in brief: as §1

KB-3-1 = experiment: as above; conditions: Five cell lines viability, CellTiter-Glo ATP luminescence, 48-72 h; max response: active compounds read low
Method in brief: as §1

NIH3T3 [2] = experiment: as above; conditions: Five cell lines viability, CellTiter-Glo ATP luminescence, 48-72 h; max response: active compounds read low
Method in brief: as §1

HACAT [3] = experiment: qHTS assay to identify novel small-molecules to repurpose for Merkel cell carcinoma treatment (AID 1296009); conditions: MCC and control cell lines, CellTiter-Glo viability, 72 h; at 44.8 µM (top of the series) unless noted; further: nearly all actives have a fitted effect of over 60% in size; further: potency means the concentration at half of the fitted maximal effect
Method in brief: (§2)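 Cells were treated for 72 hr at 37 degree celsius with compounds in 8- or 11-point dose response. Viability was read by CellTiter-Glo luminescence, normalized to no-cell (cytotoxicity) and DMSO controls.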

HEK293T = experiment: as above; conditions: MCC and control cell lines, CellTiter-Glo viability, 72 h; at 44.8 µM (top of the series) unless noted
Method in brief: as §2

MCC-13 = experiment: as above; conditions: MCC and control cell lines, CellTiter-Glo viability, 72 h; series mostly up to 46 µM
Method in brief: as §2

MCC-26 = experiment: as above; conditions: MCC and control cell lines, CellTiter-Glo viability, 72 h; series mostly up to 46 µM
Method in brief: as §2

MKL-1 = experiment: as above; conditions: MCC and control cell lines, CellTiter-Glo viability, 72 h; series mostly up to 46 µM
Method in brief: as §2

MKL-2 = experiment: as above; conditions: MCC and control cell lines, CellTiter-Glo viability, 72 h; series mostly up to 46 µM
Method in brief: as §2

UISO = experiment: as above; conditions: MCC and control cell lines, CellTiter-Glo viability, 72 h; series mostly up to 46 µM
Method in brief: as §2

WaGa = experiment: as above; conditions: MCC and control cell lines, CellTiter-Glo viability, 72 h; series mostly up to 46 µM
Method in brief: as §2

NIH3T3 [4] = experiment: as above; conditions: MCC and control cell lines, CellTiter-Glo viability, 72 h; series mostly up to 44.8 µM
Method in brief: as §2

TAB113 = experiment: qHTS profiling for inhibitors of Plasmodium falciparum proliferation (AID 504749);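 further: 0% = DMSO vehicle and full inhibition = artemisinin control; nearly all actives have a fitted effect of over 60% in size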; conditions: P. falciparum in erythrocytes, SYBR Green DNA, 72 h; series mostly up to 28.7 µM
Method in brief: (§3)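 P. falciparum-infected erythrocytes (0.3% parasitemia, 2.5% hematocrit) incubated with compound 72 h at 37 C, 5% CO2. Parasite DNA detected by SYBR Green after lysis, overnight at room temperature; normalised to 0.29 uM artemisinin and DMSO.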

TAB165 = experiment: as above; conditions: P. falciparum in erythrocytes, SYBR Green DNA, 72 h; series mostly up to 28.7 µM
Method in brief: as §3

W2 = experiment: as above; conditions: P. falciparum in erythrocytes, SYBR Green DNA, 72 h; series mostly up to 28.7 µM
Method in brief: as §3

C33A = experiment: Primary qHTS to identify gynecologic anti-cancer compounds using libraries of approved drugs and bioactive compounds (AID 1345084); conditions: Gynecologic cancer cell panel viability, ATPlite luminescence, 48 h; series mostly up to 57.5 µM; further: on the % scale 0 is the no-effect control and ±100 the full control effect; nearly all actives have a fitted effect of over 55% in size
Method in brief: (§4)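 Cytotoxicity screen measuring ATP content by luciferase luminescence. Each compound is applied at five concentrations for 48 h at 37 C with 5% CO2.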

CAOV3 = experiment: as above; conditions: Gynecologic cancer cell panel viability, ATPlite luminescence, 48 h; series mostly up to 57.5 µM
Method in brief: as §4

CASKI = experiment: as above; conditions: Gynecologic cancer cell panel viability, ATPlite luminescence, 48 h; series mostly up to 57.5 µM
Method in brief: as §4

CN(CC=CC#CC(C)(C)C)Cc1cccc2ccccc12
inactive: max response (CRL-7250) 1.65% | outcome (HEK293) | outcome (HaCat [1]) | max response (KB-3-1) 4.31% | max response (NIH3T3 [2]) -1.72% | outcome (HACAT [3]) | outcome (HEK293T) | Potency (MCC-13) | Potency (MCC-26) | Potency (MKL-1) | Potency (MKL-2) | Potency (UISO) | Potency (WaGa)

Cc1cc(NC(=O)Nc2ccc(N(C)C)cc2)c2cc(F)cc(F)c2n1
active: Potency (HEK293) 14.8 µM
inactive: outcome (CRL-7250) | outcome (HaCat [1]) | outcome (KB-3-1) | outcome (NIH3T3 [2]) | outcome (HACAT [3]) | Potency (MCC-13) | Potency (MCC-26) | Potency (MKL-1) | Potency (MKL-2) | Potency (NIH3T3 [4]) | Potency (UISO) | Potency (WaGa)

N#Cc1c(N(CC(=O)O)CC(=O)O)sc(C(=O)O)c1CC(=O)O
inactive: Potency (TAB113) | Potency (TAB165) | Potency (W2) | outcome (CRL-7250) | outcome (HEK293) | outcome (HaCat [1]) | max response (KB-3-1) -1.51% | max response (NIH3T3 [2]) -3.52% | outcome (HACAT [3]) | outcome (HEK293T) | Potency (MCC-13) | Potency (MCC-26) | Potency (MKL-1) | Potency (UISO) | Potency (WaGa)

CCOC(=O)[C@H]1O[C@H]1C(=O)N[C@@H](CC(C)C)C(=O)NCCC(C)C
inactive: max response (CRL-7250) -2.98% | outcome (HEK293) | max response (HaCat [1]) -0.586% | max response (KB-3-1) 0.158% | max response (NIH3T3 [2]) 1.05% | outcome (HEK293T) | Potency (MCC-13) | Potency (MCC-26) | Potency (MKL-1) | Potency (MKL-2) | Potency (UISO) | Potency (WaGa)

CCOC(=O)[C@@H](N)CCC(=O)N[C@@H](CSCc1ccccc1)C(=O)N[C@@H](C(=O)OCC)c1ccccc1
inactive: outcome (CRL-7250) | max response (HEK293) -7.26% | outcome (HaCat [1]) | max response (KB-3-1) -0.167% | max response (NIH3T3 [2]) 1.31% | outcome (HACAT [3]) | Potency (MCC-13) | Potency (MCC-26) | Potency (UISO) | Potency (WaGa)

CN(C)CCN(Cc1ccc(Cl)cc1)c1ccccn1
inactive: max response (CRL-7250) 4.38% | max response (HEK293) -16.3% | outcome (HaCat [1]) | max response (KB-3-1) -16.5% and 0.769% | max response (NIH3T3 [2]) -1.04% | outcome (HACAT [3]) | Potency (MCC-13) | Potency (MCC-26) | Potency (MKL-1) | Potency (MKL-2) | Potency (UISO) | Potency (C33A) | Potency (CAOV3) | Potency (CASKI)

CC(=O)NCCC(=O)N[C@@H](CCC(N)=O)C(=O)N[C@@H](CO)C(=O)N[C@@H](CCC(N)=O)C(=O)N[C@@H](CCC(N)=O)C(=O)N[C@H](C(=O)N[C@@H](Cc1ccccc1)C(=O)N[C@]1(C)CCCCCCC=CCCC[C@@](C)(C(=O)N[C@@H](CCC(N)=O)C(=O)N[C@@H](CC(N)=O)C(N)=O)NC(=O)[C@H](CC(C)C)NC(=O)[C@H](CC(C)C)NC(=O)[C@@H](CCCNC(=N)N)NC(=O)[C@H](Cc2c[nH]c3ccccc23)NC(=O)[C@H](CC(C)C)NC(=O)[C@H](CC(N)=O)NC1=O)[C@H](C)O
inactive: max response (CRL-7250) 1.13% | max response (HEK293) -2.69% | outcome (HaCat [1]) | outcome (KB-3-1) | max response (NIH3T3 [2]) 0.272% | outcome (HACAT [3]) | Potency (MCC-13) | Potency (MCC-26) | Potency (MKL-1) | Potency (UISO) | Potency (WaGa)

NCC1CCC(C(=O)O)CC1 (stereo not given)
inactive: max response (CRL-7250) -3.04% | max response (HEK293) 2.93% | outcome (HaCat [1]) | max response (KB-3-1) 7.37% and 2.9% | max response (NIH3T3 [2]) -3.72% | outcome (HACAT [3]) | Potency (MCC-13) | Potency (MCC-26) | Potency (MKL-1) | Potency (MKL-2) | Potency (UISO) | Potency (WaGa)

COc1cccc(OC)c1-c1cc(C(=O)NC2(C(=O)O)C3CC4CC(C3)CC2C4)nn1-c1ccnc2cc(Cl)ccc12 (stereo not given)
inactive: max response (CRL-7250) -4.21% | max response (HEK293) -21.7% | max response (HaCat [1]) -12% | outcome (KB-3-1) | outcome (NIH3T3 [2]) | Potency (MCC-13) | Potency (MCC-26) | Potency (MKL-1) | Potency (MKL-2) | Potency (NIH3T3 [4]) | Potency (UISO) | Potency (WaGa)

CCOc1ccccc1N=Nc1c(C)[nH]n(-c2nc(-c3ccccc3)cs2)c1=O
inactive: max response (CRL-7250) -16.1% | max response (HEK293) -20.4% | max response (HaCat [1]) -4.82% | max response (KB-3-1) -0.405% | max response (NIH3T3 [2]) -3.32% | Potency (MCC-13) | Potency (MCC-26) | Potency (MKL-1) | Potency (MKL-2) | Potency (UISO) | Potency (WaGa)

OC1CCC(Nc2ncc3nc(Nc4c(F)cc(F)cc4F)n([C@@H]4CCOC4)c3n2)CC1 (stereo not given in full)
inactive: outcome (CRL-7250) | max response (HEK293) -2.09% | max response (HaCat [1]) -6.12% | max response (KB-3-1) 8.34% | outcome (NIH3T3 [2]) | Potency (MCC-13) | Potency (MCC-26) | Potency (MKL-1) | Potency (MKL-2) | Potency (NIH3T3 [4]) | Potency (UISO) | Potency (WaGa)

N#Cc1ccc(Oc2ccc3c(c2)COB3O)cc1
inactive: outcome (CRL-7250) | max response (HEK293) -0.565% | max response (HaCat [1]) -2.09% and 3.76% | max response (KB-3-1) -8.17% and -9.93% | max response (NIH3T3 [2]) -0.632% and -20.3% | Potency (MCC-13) | Potency (MCC-26) | Potency (MKL-1) | Potency (MKL-2) | Potency (UISO) | Potency (WaGa) | Potency (C33A) | Potency (CAOV3) | Potency (CASKI)

COc1ccc2ccc(=O)oc2c1CC=C(C)C
active: Potency (MKL-1) 10.5 µM | Potency (MKL-2) 11.8 µM | Potency (WaGa) 5.26 µM
inactive: max response (CRL-7250) -22% | max response (HEK293) -5% | max response (HaCat [1]) -6.16% | outcome (KB-3-1) | max response (NIH3T3 [2]) -31.4% | Potency (MCC-13) | Potency (MCC-26) | Potency (UISO)
